# A selection: hits, their analogues and other compounds. The true share with any hit is near 1.9%.
# PGE2 EP2 inh: blocks the human prostaglandin E2 receptor EP2; actives 0.52% (n = 260,000); inhibition, % at 25 µM; P43116; C6 glioma cells expressing human EP2, cAMP TR-FRET; cells stimulated with saturating PGE2;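 active = percent inhibition above 40 after rounding to a whole number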;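 also: rat C6 glioma host cells with rolipram phosphodiesterase inhibitor present; the protocol text gives 20 µM as final concentration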
# S1P4 ag: human S1P4 receptor agonism; O95977; S1P4-expressing cell line, agonist reporter assay; activation, % at 4.98 µM; actives 0.35% (n = 220,000); in the data active = activation above about 11%;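 also: 0% = DMSO vehicle and 100% = reference agonist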
# S1P4 antagonist: blocks the human S1P4 receptor; O95977; S1P4-expressing cells, antagonist mode, reporter read-out; actives 0.26% (n = 220,000); inhibition, % at 4.98 µM; in the data active = inhibition above about 29%;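 also: 0% = wells stimulated with agonist and 100% = vehicle wells without agonist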
# S1P3 antag: S1P3 (human) receptor antagonism; AID 485; CHO S1P3 NFAT-BLA reporter, FRET fluorescence, antagonist mode; actives 0.27% (n = 170,000); inhibition, % at 4.98 µM;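 active = inhibition above the plate cutoff, the mean inhibition of test wells on that plate plus 3 SD, cut at about 28% in these data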;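 also: cells challenged with S1P at its EC80 of 0.8 µM; blue over green emission ratio from cleaved BLA substrate after 4 h stimulation; 0% = S1P-stimulated wells and 100% = unstimulated DMSO-only wells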
# Target sequence (Q99500 whole entry, looked up): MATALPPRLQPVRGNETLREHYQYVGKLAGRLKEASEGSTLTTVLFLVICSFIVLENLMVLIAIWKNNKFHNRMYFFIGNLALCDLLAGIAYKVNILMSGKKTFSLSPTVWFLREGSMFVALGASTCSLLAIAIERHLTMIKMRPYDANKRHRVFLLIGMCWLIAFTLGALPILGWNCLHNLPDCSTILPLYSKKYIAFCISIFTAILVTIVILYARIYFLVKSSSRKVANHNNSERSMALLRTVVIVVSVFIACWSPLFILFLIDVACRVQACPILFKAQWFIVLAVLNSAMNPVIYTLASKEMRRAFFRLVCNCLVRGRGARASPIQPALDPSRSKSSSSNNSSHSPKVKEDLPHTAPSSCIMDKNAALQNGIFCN
# EP2 modulator: modulators of human EP2 prostaglandin E2 receptor. EP2-expressing cells, cAMP HTRF FRET, PGE2 co-stimulation. AID 940. actives 0.83% (n = 260,000). P43116. induction, % at 25 µM;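 active = compounds whose cAMP rise, as percent of the full-agonist control response, exceeds 60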;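 also: rat C6 glioma line stably carrying human EP2 under a CMV promoter; the protocol text gives 20 µM as final concentration; 100% = response of wells given 1 µM PGE2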
# S1P4 antag conf: human S1P4 antagonism, confirmation; shares compounds with S1P4 antagonist; S1P4-expressing cell line, antagonist mode, reporter read-out; inhibition, % at 4.98 µM; actives 71% (n = 520); AID 1524; in the data active = inhibition above about 30%
# S1P1 antagonist: human S1P1 antagonism as S1P4 antagonist counter-screen | shares compounds with S1P4 antagonist | cell-based S1P1 antagonist counterscreen, inhibition | inhibition, % at 4.98 µM | actives 37% (n = 520) | AID 1564; in the data active = inhibition above about 40%;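 also: receptor stimulated with S1P near its EC80; 0% = agonist stimulated wells and 100% = vehicle only wells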
# An asterisk follows results filed as active; . = not tested or not shown.
SMILES,PGE2 EP2 inh,S1P4 ag,S1P4 antagonist,S1P3 antag,EP2 modulator,S1P4 antag conf,S1P1 antagonist
O=C(CCl)Nc1cc(SCC(O)CO)cc([N+](=O)[O-])c1 (centres undefined),6,0,39*,-5,5,112*,102*
O=C(Cn1cnc2c(cnn2-c2ccccc2)c1=O)OCc1ccccc1,5,-2,-15,-4,-11,.,.
CN(C)c1ccc(C(=O)c2ccc(N(C)C)c3ccccc23)cc1,.,-1,34*,.,4,50*,60*
Cc1cc(NC(=O)CCCS(=O)(=O)c2nc(-c3cccs3)cc(C(F)(F)F)n2)no1,12,0,40*,-10,26,111*,45*
CCCSC1=C(C#N)C(c2ccccc2C)CC(=O)N1 (centres undefined),15,1,-12,15,32,.,.
Cc1csc(NC(=O)CN2CCc3nc(N4CCCCC4)[nH]c(=O)c3C2)n1,10,.,.,.,-13,.,.
CN(C)Cc1cc(C(C)(C)C)cc(C(C)(C)C)c1O,11,-1,-3,-25,10,.,.
CCOC(=O)CS(=O)(=O)c1nc(-c2ccccc2)cc(C(F)(F)F)n1,16,-2,98*,17,-49,115*,11
COCCCNC(=O)CCn1c(=O)c2ccccc2n(Cc2cccc([N+](=O)[O-])c2)c1=O,13,0,-13,-9,23,.,.
CSc1nc(N2CCOCC2)c2sccc2n1,5,0,-11,-15,6,.,.
O=C(/C=C/c1ccc([N+](=O)[O-])cc1)c1cccnc1,18,1,34*,-4,-7,79*,52*
Cc1cc(NC(=O)CSc2nc(-c3cccs3)cc(C(F)(F)F)n2)no1,15,-3,-11,29,-10,.,.
O=[N+]([O-])c1ccc(-n2nnnc2-c2ccccc2)c([N+](=O)[O-])c1,12,-3,35*,6,-50,53*,31
N=c1n(CCN2CCCCC2)c2ccccc2n1CC(O)c1ccc(Cl)c(Cl)c1 (centres undefined),.,-3,55*,.,-52,58*,59*
Cc1cc(C)cc(NC(=O)c2ccc([N+](=O)[O-])o2)c1,1,-2,63*,3,-62,89*,4
Cc1cc(NC(=O)c2ccc([N+](=O)[O-])o2)ccc1NC(=O)c1ccco1,64*,-6,90*,9,-93,107*,58*
O=C(/C=C/c1cccc(Cl)c1)c1nc2ccccc2[nH]1,15,0,56*,.,-10,104*,10
Cc1ccc(S(=O)(=O)Nc2cccc3ncccc23)s1,18,1,47*,-19,-30,108*,109*
COC(=O)c1cc(C(=O)OC)cc(N2C(=O)CC(NNC(=O)c3ccccc3Br)C2=O)c1 (centres undefined),4,1,-24,.,-6,.,.
CCOC(=O)CC(=O)CSc1nc2cc(C)cc(C)c2cc1CC,7,.,.,.,57,.,.
CC1=CC(C)(C)Nc2ccc(OC(=O)c3ccco3)cc21,2,1,30*,-26,14,56*,30
Cc1nn(Cc2ccccc2)c(Cl)c1C(=O)NCc1ccc(C)n1C,7,1,7,-19,-3,.,.
Cc1ccnc(N2C(=O)c3cccc4c([N+](=O)[O-])ccc(c34)C2=O)c1,15,1,105*,.,2,115*,133*
CCOc1cccc(NC(=O)CN2C(=O)C3CCCN3C(=O)c3ccccc32)c1 (centres undefined),13,.,.,.,-4,.,.
CC(=O)n1cc(N(C(=O)CCl)c2ccc(Cl)cc2)c2ccccc21,9,-3,60*,12,-31,115*,41*
SMILES,PGE2 EP2 inh,S1P4 ag,S1P4 antagonist,S1P3 antag,EP2 modulator,S1P4 antag conf,S1P1 antagonist
COCc1nnc(NC(=O)c2ccc(Cl)cc2)s1,12,.,.,.,-17,.,.
O=C(Nc1nc(-c2ccc(Br)cc2)cs1)c1cccnc1,7,1,-8,-1,11,.,.
CCOC(=O)C(=Cc1ccc(Br)cc1)C(=O)OCC,19,1,90*,-26,-40,115*,35
COc1cccc(-n2nc(C#N)c(Cl)cc2=O)c1,2,-3,94*,-13,20,104*,0
Cc1ccccc1CS(=O)(=O)c1nnc([C@H](CC(C)C)NC(=O)OC(C)(C)C)o1,5,-5,86*,-7,11,113*,33
CN(C)CCCn1c(=S)[nH]c2ccccc2c1=O,2,2,0,-4,-20,.,.
COC(=O)COc1ccc(S(=O)(=O)N2CCN(c3ccccc3F)CC2)cc1C,9,0,35*,-37,-12,14,-9
CC(C)C(=O)N1CCN(c2ccc(NC(=O)c3ccc([N+](=O)[O-])o3)cc2)CC1,12,-5,70*,-3,-77,88*,66*
CCOc1ccc(C(C)=O)cc1N1C(=O)C2C3C=CC(O3)C2C1=O (centres undefined),7,-2,53*,5,-27,19,-2
CC(=O)c1c(C(C)=O)c(C)n(Cc2ccccc2)c1C,14,1,-18,36,29,.,.
COc1ccc(C(=O)C(CCC(CNC(C)(C)C)C(=O)c2ccc(OC)cc2)CNC(C)(C)C)cc1 (centres undefined),3,-6,73*,18,-2,37*,22
CCCCC(CC)c1nnc(NC(=O)c2cccs2)s1 (centres undefined),6,0,29*,-30,-19,6,-15
COc1ccc(-c2csc(Nc3ccc(N)cc3)n2)cc1C,16,.,.,.,-98,.,.
Cc1c(/C=C/C(=O)c2ccccc2)cnn1C,16,0,-9,.,-36,.,.
Cc1ccc(-c2ccc(S(=O)(=O)N3CCCC3)cc2)cc1,14,0,-14,-16,20,.,.
COc1ccc(NC(=O)N2CCCC(C(=O)NCC3CCCCC3)C2)cc1 (centres undefined),8,.,.,.,-6,.,.
Oc1ccc(NCc2ccccc2OCc2ccccc2F)cc1,17,-2,12,.,30,.,.
CCOc1ccc(OCCSc2nc(-c3ccccc3)cc(=O)[nH]2)cc1,5,1,-5,0,41,.,.
N#C/C(=C\c1ccccn1)c1nc2ccccc2s1,8,0,74*,-4,-49,36*,43*
O=C(/C=C/c1ccc([N+](=O)[O-])cc1)NCc1cccnc1,.,-1,-9,.,-8,.,.
CCc1cc2cc3c(cc2nc1SCC(=O)NCc1ccc(OC)cc1)OCCO3,17,.,.,.,38,.,.
COc1ccc(C(=O)COC(=O)C2CC(=O)N(c3ccc(C)cc3)C2)cc1Br (centres undefined),14,.,.,.,-128,.,.
O=C(CSc1nnnn1C1CCCCC1)Nc1ccccc1F,6,2,-15,-12,-22,.,.
O=C1c2cccc3c([N+](=O)[O-])ccc(c23)C(=O)N1Cc1cccnc1,10,2,72*,7,-61,95*,42*
O=c1cc(C(F)(F)F)nc2cc(-c3ccccc3)[nH]n12,26,.,.,.,11,.,.

# Screening data from PubChem BioAssay.
